# Test results published in the supplement of paper PMC12350171.
# Counter-ions that a name gives are not always drawn. Unmarked numbers belong to inactive results.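 The calls were made as follows: active = normalised median growth AUC below 0.1 of DMSO control; inactive = AUC 0.1 or higher.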
# What was measured:
# Test in all cases: growth AUC normalised to DMSO control (median) (fraction of control); higher = less growth inhibition, active = hit call of the paper
# Details in all cases: 20 µM
# P. vulgatus RND KO = tested on: P. vulgatus RND KO
# Outline: (§1)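 Anaerobic growth was tracked hourly at OD578 for 24 h in 96-well plates of mGAM seeded at OD578 0.01 with each approved-drug library compound at 20 μM and 1% DMSO. Strains had first been passaged twice overnight without oxygen. Three biological replicates were run. The reported median is the area under the curve, calculated by the trapezoidal rule on curves truncated at entry into stationary phase and normalised to vehicle wells on the same plate.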
# P. vulgatus WT = tested on: P. vulgatus WT
# Outline: as §1
# [1] = tested on: S. enterica typhimurium WT
# Outline: as §1
# [2] = tested on: S. enterica typhimurium tolC KO
# Outline: as §1
# 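Also: active when median AUC fell below 0.1.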
SMILES,growth AUC normalised to DMSO control (P. vulgatus RND KO),growth AUC normalised to DMSO control (P. vulgatus WT),growth AUC normalised to DMSO control [1],growth AUC normalised to DMSO control [2]
NC(=O)NS(=O)(=O)c1ccc(N)cc1 [Sulfacarbamide],0.997,1.01,0.995,1
COCC1=C(C(=O)OC(C)OC(=O)OC(C)C)N2C(=O)[C@@H](NC(=O)/C(=N\OC)c3csc(N)n3)[C@H]2SC1 (some centres not stated) [Cefpodoxime proxetil],,,0.853,0.338
C=C1[C@H](CO)[C@@H](O)C[C@@H]1n1cnc2c(=O)[nH]c(N)nc21 [Entecavir],1,0.996,0.999,0.987
O=C(O)COc1nn(Cc2ccccc2)c2ccccc12 [Bendazac],0.998,1.02,1,0.987
Cn1nnnc1SCC1=C(C(=O)O)N2C(=O)[C@@H](NC(=O)[C@H](O)c3ccccc3)[C@H]2SC1 [Cefamandole sodium salt],0.204,,0.0103 (active),0.00496 (active)
CCN1/C(=C/C=C/C=C/c2sc3ccccc3[n+]2CC)Sc2ccccc21 [Dithiazanine iodide],,1.02,1,0.695
O=C(O)Cc1ccccc1Oc1ccc(Cl)cc1Cl [Fenclofenac],0.992,1.05,1.02,1.02
Cc1cc2nc3ccc(=[N+](C)C)cc-3sc2cc1N [Tolonium chloride],0.996,1,0.981,0.987
Cn1c([N+](=O)[O-])cnc1COC(N)=O [Ronidazole],0.0102 (active),0.00777 (active),0.999,0.923
CCCSS/C(CCO)=C(/C)N(C=O)Cc1cnc(C)nc1N [Prosultiamine],1.09,1.06,0.997,1.02
CO[C@@]12[C@H](COC(N)=O)C3=C(C(=O)C(C)=C(N)C3=O)N1C[C@@H]1N[C@@H]12 [Mitomycin C],0.0125 (active),0.013 (active),0.196,0.00599 (active)
CCOC(=O)[C@H](CCc1ccccc1)N[C@@H](C)C(=O)N1C(=O)N(C)C[C@H]1C(=O)O [Imidapril hydrochloride],1.01,1,1.02,1
Cc1nc2n(c(=O)c1CCN1CCC(c3noc4cc(F)ccc34)CC1)CCCC2O (configuration not stated) [Paliperidone],0.976,0.958,0.997,0.985
NC(=O)c1cc[n+](CC2=C(C(=O)O)N3C(=O)[C@@H](NC(=O)C(c4ccccc4)S(=O)(=O)[O-])[C@H]3SC2)cc1 (some centres not stated) [Cefsulodin Sodium Salt Hydrate],,,0.995,0.986
Cc1nc2ccccc2n1Cc1ccc(Cl)cc1 [Chlormidazole],0.974,0.95,0.951,0.833
CC(C)C(=O)OCC(=O)[C@@]12O[C@H](C3CCCCC3)O[C@@H]1C[C@H]1[C@@H]3CCC4=CC(=O)C=C[C@]4(C)[C@H]3[C@@H](O)C[C@@]12C [Ciclesonide],1.02,1.02,1.01,1.01
N[C@@H](Cc1c[nH]c2ccccc12)C(=O)O [L-Tryptophan],1,1.03,0.994,0.989
Cc1ccc(=O)n(-c2ccccc2)c1 [Pirfenidone],0.932,0.875,1,1

SMILES,growth AUC normalised to DMSO control (P. vulgatus RND KO),growth AUC normalised to DMSO control (P. vulgatus WT),growth AUC normalised to DMSO control [1],growth AUC normalised to DMSO control [2]
COc1ccc2c(c1)c(CC(=O)OC/C=C(\C)CC/C=C(\C)CCC=C(C)C)c(C)n2C(=O)c1ccc(Cl)cc1 [Indometacin farnesil],1,0.988,0.996,1.01
O=C(Oc1ccccc1)c1ccccc1O [Phenyl salicylate],1.03,1.06,1.01,0.975
C[C@H]1COc2c(N3CCN(C)CC3)c(F)cc3c(=O)c(C(=O)O)cn1c23 [Levofloxacin],0.014 (active),0.0149 (active),0.00504 (active),0.00559 (active)
COc1c(-c2ccc3cc(NS(C)(=O)=O)ccc3c2)cc(-n2ccc(=O)[nH]c2=O)cc1C(C)(C)C [Dasabuvir],0.831,0.827,1,0.94
CSc1nc2cc(Cl)c(Oc3cccc(Cl)c3Cl)cc2[nH]1 [Triclabendazole],0.0625 (active),0.129,0.991,0.0431 (active)
CC(C)=C/C(C)=N/Nc1nncc2ccccc12 [Budralazine],1.02,1.08,0.999,0.989
O=C1OC(CN2CCOCC2)CN1/N=C/c1ccc([N+](=O)[O-])o1 (configuration not stated) [Furaltadone hydrochloride],0.0255 (active),0.0192 (active),0.878,0.856
CCOC(=O)c1ccc(C#Cc2ccc3c(c2)C(C)(C)CCS3)nc1 [Tazarotene],0.993,1.02,1,0.982
CCC(C)(C)c1ccc(CC(C)CN2C[C@@H](C)O[C@@H](C)C2)cc1 (some centres not stated) [Amorolfine hydrochloride],1.01,1.03,1.01,0.963
CO/N=C(\C(=O)N[C@@H]1C(=O)N2C(C(=O)[O-])=C(C[n+]3ccn4ncccc43)CS[C@H]12)c1nsc(N)n1 [Cefozopran hydrochloride],,0.128,0.0996 (active),0.1
O=C(O)c1cc(=O)[nH]c(=O)[nH]1 [Orotic acid],0.976,0.993,1,1.01
CCC(=O)c1ccc(O)cc1 [Paroxypropione],1,0.985,0.994,1
CO/N=C(\C(=O)N[C@@H]1C(=O)N2C(C(=O)OC(C)OC(C)=O)=C(COC(N)=O)CS[C@H]12)c1ccco1 (some centres not stated) [Cefuroxime axetil],,0.664,1.1,
CC(=O)Nc1cccc(O)c1 [Metacetamol],1,1.01,1,0.987
Nc1nc(/C(=C/CC(=O)O)C(=O)N[C@@H]2C(=O)N3C(C(=O)O)=CCS[C@H]23)cs1 [Ceftibuten],,0.58,0.746,
CN(C)CCc1c[nH]c2ccc(C[C@H]3COC(=O)N3)cc12 [Zolmitriptan],0.971,0.964,1,1
CC/C=C(\C(=O)N[C@@H]1C(=O)N2C(C(=O)OCOC(=O)C(C)(C)C)=C(COC(N)=O)CS[C@H]12)c1csc(N)n1 [Cefcapene pivoxil hydrochloride monohydrate],,,1.03,0.159
